# Compound activity from PubChem BioAssay.
# Lassa entry: qHTS for Inhibitors of binding or entry into cells for Lassa Virus; Lassa virus pseudotyped entry inhibition, cell-based qHTS; Potency, µM (top dose mostly 49.2 µM), inactives show at the top dose activity change, negative = inhibition, actives largely listed as inhibitors; hit rate 4.1% among 18,000
# MARV entry inh: qHTS for Inhibitors of binding or entry into cells for Marburg Virus | Marburg virus pseudotype entry/binding inhibition, cell-based | Potency, µM (series often up to 49.2 µM), for the others: top-dose activity change, negative = inhibition, hits mostly inhibitors | hit rate 6.5% among 18,000 | AID 720532, 2013
# Active calls of the source: *; ? = inconclusive; . = no result given; ! = a repeat was not active; [ ] = another dose, or the depositor's remark. Only some compounds are listed: those with a hit (about 8% of all), similar ones and a draw of the others. Calls follow the shape of the full dose curve; tested in HEK293 cells. % is scaled to controls: 0 for no effect and ±100 for the full control effect; potency is read from the fitted curve at half-maximal effect.
SMILES,Lassa entry,MARV entry inh
Cc1cc(-c2ccnc(-n3ncc(C(=O)NCC4COCCO4)c3C)n2)c(C)s1 (centres undefined),-8.3%,?
CC(=O)c1ccc(OCc2cn(CC(=O)c3ccc(O)cc3)nn2)cc1C,8.1%,12.0%
CC1=C(\C=C/C(C)=C/C=C\C(C)=C\C(=O)O)C(C)(C)CCC1,-0.9%,?
CCCCCCCCc1[se]c2ccccc2c1I,3.6%,1.4%
O=C(Cn1cc(COc2ccc([N+](=O)[O-])cc2)nn1)c1ccc(O)cc1,6.0%,14.6%
CC(C)CCOC(=O)c1ccc(N(C)C)cc1,8.0%,7.9%
COc1cccc2c1C(=O)c1c(O)c3c(c(O)c1C2=O)C[C@@](O)(C(=O)CO)C[C@@H]3OC1C[C@@H](N)[C@H](O)[C@H](C)O1 (some centres undefined),?,0.891µM*
COc1cccc([C@H]2Oc3ccc(OC)cc3C(=NOC[C@@H](C)[C@H](OCc3ccccc3)C(C)C)[C@H]2O)c1,10.7%[8.59 µM],10.0%[8.59 µM]
O=C(c1ccc(OCCN2CCCCC2)cc1)c1c(-c2ccc(O)cc2)sc2cc(O)ccc12,31.6µM*!,14.1µM*
CCCCCCN1C[C@H](O)[C@@H](n2cc(C3CC3)nn2)C[C@H]1c1ccccc1,4.6%,?
CC(C)c1ccc(Cn2ccc3c4c(N)nc(NC5CC5)nc4ccc32)cc1,12.6µM*,3.98µM*
Nc1ncn(C2CC(O)C(CO)O2)c(=O)n1 (centres undefined),-12.4%,-6.2%
CCOC(=O)NN=C1C[C@@H](O)[C@@H](O)[C@@H]2[C@H]3C(=O)N(CC)C(=O)[C@@H]3CC[C@@H]12,5.6%[8.59 µM],7.5%[8.59 µM]
CCCCCC(=O)N1C[C@@H](n2cc(C3CC3)nn2)[C@H](O)C[C@H]1c1ccccc1,16.7%,-7.1%
O=S1(=O)c2ccc(Br)cc2O[C@H]2CCN1C2,-8.1%,21.5%
CC(=O)C1=C(C)N(Cc2ccccc2)C(=O)NC1c1cccc(F)c1 (centres undefined),-7.3%[8.59 µM],-4.6%[8.59 µM]
Fc1ccc([C@H]2CCNCC2COc2ccc3c(c2)OCO3)cc1 (some centres undefined),-14.2%,10µM*
COc1cc(OC)c2c(-c3cccc(/C=C/c4ccc(F)cc4)c3)cc(=O)oc2c1,2.9%,19.6%
CCCCCCCCCC(=O)O[C@H]1CC[C@H]2[C@@H]3CCC4=CC(=O)CC[C@]4(C)[C@H]3CC[C@]12C,-9.2%,18.6%
COc1cc(OC)c2c(-c3cccc(-c4ccc(N(C)C)cc4)c3)cc(=O)oc2c1,?,3.55µM*
CCN1C(=O)NC(c2ccco2)C(C(C)=O)=C1C (centres undefined),-15.8%[8.59 µM],25.6%[8.59 µM]
COCCN1C(=O)NC(CCc2ccccc2)C(C(=O)OC)=C1C (centres undefined),6.4%[8.59 µM],72.4%[8.59 µM]
CCCCCCCc1cc2ccccc2c2c(C(=O)OC)c(C(=O)OC)c(C(=O)OC)n12,.,18.3%[8.59 µM]
CCCSc1cc(OC)c(CCN)cc1OC,?,22.4µM*
C=CC(C1=CC(=O)C(OC)=C(OC)C1=O)c1ccccc1 (centres undefined),?,14.1µM*
SMILES,Lassa entry,MARV entry inh
C[C@H](CSC(=O)c1ccccc1)C(=O)N1C[C@@H](Sc2ccccc2)C[C@H]1C(=O)O,-8.0%,12.7%
C[C@@H](CN(C)C)CN1c2ccccc2Sc2ccccc21,?,11.2µM*
O[C@H]1C[C@H](c2ccccc2)N(Cc2cccs2)C[C@H]1n1cc(C2CC2)nn1,2.0%,?
C=C[C@@H](C[C@@H]1C=C[C@H]2C[C@H](C=C)OP(=O)(O1)O2)O[Si](C)(C)C(C)(C)C,-11.2%,?
C#CCCCON=C1C[C@@H](O)[C@@H](O)[C@@H]2[C@H]3C(=O)N([C@@H](C)c4ccccc4)C(=O)[C@@H]3CC[C@H]12,8.6%[8.59 µM],?
COc1cc2c3cc1Oc1cc(ccc1O)CC1c4c(cc(OC)c(O)c4Oc4ccc(cc4)CC3N(C)CC2)CC[N+]1(C)C (centres undefined),2.5%,-4.4%
O=C(Nc1ccc(/C=C/c2ccc(NC(=O)c3cc(S(=O)(=O)O)c4cccnc4c3O)cc2S(=O)(=O)O)c(S(=O)(=O)O)c1)c1cc(S(=O)(=O)O)c2cccnc2c1O,2.8%,3.55µM*
Cc1cc2c(nc1C)CCCN2CC(O)CN1CCCc2nc(-c3ccc(Br)cc3)ccc21 (centres undefined),10.1%[8.59 µM],?
CCOc1ccccc1CN1CCCC(c2nc(C)ncc2-c2ccc(F)cc2)C1 (centres undefined),-14.5%,10µM*
CN(C)CCOC(=O)COc1ccc(Cl)cc1,-3.3%,-11.1%
CC(=O)N[C@H]1C(O[C@@H]2O[C@H](C[C@@H](O)[C@H]3O[C@@H](N4CCC(=O)NC4=O)[C@H](O)[C@@H]3O)[C@H](O)[C@H](O)[C@H]2NC(=O)/C=C/CCCCCCCCCCC(C)C)OC(CO)[C@@H](O)[C@@H]1O (some centres undefined),?,4.47µM*
COc1cccc(CO[C@H]2C=C[C@@H](c3ccccc3)O[C@H]2CBr)c1,23.9%[8.59 µM],31.3%[8.59 µM]
COc1ccc2cc1Oc1ccc(cc1)C[C@H]1c3cc(c(OC)cc3CCN1C)Oc1c(OC)c(OC)cc3c1[C@@H](C2)N(C)CC3,?,2.24µM*
CC(=O)[C@]12[C@H](c3ccccc3)[C@@H]3CCN(C(=O)N[C@H]1c1ccccc1)[C@@]32C,-1.4%[8.59 µM],-11.2%[8.59 µM]
CCCCCCCCCCCCCCCC[n+]1ccccc1,22.4µM*,12.6µM*
CCCCCCCC(=O)CC[C@@H]1[C@@H](C/C=C\CCCC(=O)OC(C)C)[C@@H](O)C[C@H]1O,15.8µM*,?
CC1(C)OC2CC(=O)OCC23C1CC(=O)C1(C)C3CC[C@@]2(C)[C@H](c3ccoc3)OC(=O)C3OC312 (some centres undefined),-11.9%,1.8%
CCC[C@H]1CN(c2ccccc2)C(=O)[C@H]1CC(=O)NC,25.7%,46.9%
CC/C(=C(/c1ccccc1)c1ccc(OCCN(C)C)cc1)c1ccccc1,.,3.16µM*
OCc1ccc(-c2nn(Cc3ccccc3)c3ccccc23)o1,?,14.1µM*
COC(=O)C1=C(C(=O)OC)[C@@H]2N(C)c3ccccc3[C@@]23C[C@@H](C(=O)OC)N(C(=O)NC(C)(C)C)C3=N1,.,14.5%[8.59 µM]
O=C1[C@@H]2CSCCS(=O)(=O)N2C(=O)N1c1cccc2ccccc12,32.6%,25.4%
COC(=O)c1cc(CNC(=O)c2ccc3ncccc3c2)cc(NC(=O)c2ccccc2Cl)c1,-14.1%,-11.6%
CC[C@@H]1/C=C/C=C/C[C@H](C)[C@@H](O)[C@](C)(O)C(=O)[C@H](C)[C@@H](O)[C@H](C)C(=O)[C@H](C)[C@@H](O)[C@H](C)/C=C/C(=O)O[C@H]2[C@@H](C)[C@@H](CC1)O[C@@]1(CC[C@@H](C)[C@@H](C[C@H](C)O)O1)[C@@H]2C,39.8µM*,10µM*
Cc1cc(F)ccc1O[C@H]1C=C[C@@H](c2ccc3c(c2)OCO3)O[C@H]1CO,10.3%[8.59 µM],14.2%[8.59 µM]
CC(C)[C@@]1(NC(=O)[C@@H]2C[C@H]3c4cccc5[nH]cc(c45)C[C@@H]3N(C)C2)O[C@]2(O)[C@H]3CCCN3C(=O)[C@H](Cc3ccccc3)N2C1=O,1.2%[17.8 µM],?
